Source: PubChem BioAssay AID1159580 (chemical genetic matrix, 2015)
Hit rate of the full screen: of about 5,500 compounds, about 2,000 (36%) were called active. About 18% were inconclusive and are not listed. Some of the results follow. A number with no mark means an inactive call. Rule as the data show it: active = normalized growth mostly below about 0.91 (no sharp cut-off); inconclusive = no clear call, values can overlap the other calls; inactive = mostly above about 0.92.

Assay: chemical genetic growth profiling, strain panel (AID 1159580);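 also: tested at 20 µM; growth read once vehicle control cultures reached saturation at 30 °C; 1 = growth at the plate median or of vehicle wells; lower values mean less growth of the strain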
Details: growth OD
[1] = S. cerevisiae deletion strains, locus YPL241C, strain CIN2, hits give low values

Compound: Cc1ccc(C(C)C)c(O)c1C(=O)O
- normalized growth (S. cerevisiae deletion strains, locus YAL013W, strain DEP1, hits give low values): 0.993
- normalized growth (S. cerevisiae deletion strains, locus YBR021W, strain FUR4, hits give low values): 0.912
- normalized growth (S. cerevisiae deletion strains, locus YBR229C, strain ROT2, hits give low values): 0.986
- normalized growth (S. cerevisiae deletion strains, locus YCL029C, strain bik1, hits give low values): 0.951
- normalized growth (S. cerevisiae deletion strains, locus YDL035C, strain GPR1, hits give low values): 0.997
- normalized growth (S. cerevisiae deletion strains, locus YDL074C, strain BRE1, hits give low values): 0.998
- normalized growth (S. cerevisiae deletion strains, locus YDL101C, strain DUN1, hits give low values): 0.999
- normalized growth (S. cerevisiae deletion strains, locus YDL134C, strain PPH21, hits give low values): 0.998
- normalized growth (S. cerevisiae deletion strains, locus YDL185W, strain tfp1, hits give low values): 0.784 (active)
- normalized growth (S. cerevisiae deletion strains, locus YDL192W, strain arf1, hits give low values): 0.95
- normalized growth (S. cerevisiae deletion strains, locus YDR101C, strain arx1, hits give low values): 0.971
- normalized growth (S. cerevisiae deletion strains, locus YDR162C, strain NBP2, hits give low values): 0.977
- normalized growth (S. cerevisiae deletion strains, locus YDR318W, strain mcm21, hits give low values): 0.96
- normalized growth (S. cerevisiae deletion strains, locus YDR388W, hits give low values): 0.935
- normalized growth (S. cerevisiae deletion strains, locus YDR502C, strain sam2, hits give low values): 0.957
- normalized growth (S. cerevisiae deletion strains, locus YEL061C, strain CIN8, hits give low values): 0.981
- normalized growth (S. cerevisiae deletion strains, locus YER110C, hits give low values): 0.959
- normalized growth (S. cerevisiae deletion strains, locus YER155C, strain BEM2, hits give low values): 0.914 (active)
- normalized growth (S. cerevisiae deletion strains, locus YER167W, strain BCK2, hits give low values): 0.973
- normalized growth (S. cerevisiae deletion strains, locus YGL078C, strain dbp3, hits give low values): 0.859 (active)
- normalized growth (S. cerevisiae deletion strains, locus YGL086W, strain mad1, hits give low values): 0.975
- normalized growth (S. cerevisiae deletion strains, locus YGL248W, strain PDE1, hits give low values): 0.995
- normalized growth (S. cerevisiae deletion strains, locus YGR078C, strain PAC10, hits give low values): 1
- normalized growth (S. cerevisiae deletion strains, locus YGR135W, strain pre9, hits give low values): 0.975
- normalized growth (S. cerevisiae deletion strains, locus YGR252W, strain gcn5, hits give low values): 0.919
- normalized growth (S. cerevisiae deletion strains, locus YHR030C, strain SLT2, hits give low values): 0.97
- normalized growth (S. cerevisiae deletion strains, locus YHR079C, strain IRE1 (second series), hits give low values): 0.936
- normalized growth (S. cerevisiae deletion strains, locus YHR094C, strain hxt1, hits give low values): 0.923 (active)
- normalized growth (S. cerevisiae deletion strains, locus YHR129C, strain ARP1, hits give low values): 0.965
- normalized growth (S. cerevisiae deletion strains, locus YHR200W, strain rpn10, hits give low values): 0.945
- normalized growth (S. cerevisiae deletion strains, locus YIL066C, strain RNR3, hits give low values): 1.01
- normalized growth (S. cerevisiae deletion strains, locus YIL073C, strain SPO22, hits give low values): 1
- normalized growth (S. cerevisiae deletion strains, locus YIL125W, strain kgd1, hits give low values): 0.808 (active)
- normalized growth (S. cerevisiae deletion strains, locus YIR030C, strain dcg1, hits give low values): 0.949
- normalized growth (S. cerevisiae deletion strains, locus YJL095W, strain BCK1, hits give low values): 0.992
- normalized growth (S. cerevisiae deletion strains, locus YJL134W, strain LCB3, hits give low values): 0.955
- normalized growth (S. cerevisiae deletion strains, locus YJL168C, strain set2, hits give low values): 0.921 (active)
- normalized growth (S. cerevisiae deletion strains, locus YJL187C, strain SWE1 (second series), hits give low values): 1.01
- normalized growth (S. cerevisiae deletion strains, locus YJR043C, strain POL32, hits give low values): 0.981
- normalized growth (S. cerevisiae deletion strains, locus YJR075W, strain HOC1, hits give low values): 0.998
- normalized growth (S. cerevisiae deletion strains, locus YKL009W, strain mrt4, hits give low values): 0.897
- normalized growth (S. cerevisiae deletion strains, locus YKL068W, hits give low values): 0.82 (active)
- normalized growth (S. cerevisiae deletion strains, locus YKL085W, strain MDH1 (second series), hits give low values): 0.83 (active)
- normalized growth (S. cerevisiae deletion strains, locus YKL085W, strain MDH1, hits give low values): 0.83 (active)
- normalized growth (S. cerevisiae deletion strains, locus YKL190W, strain CNB1, hits give low values): 0.987
- normalized growth (S. cerevisiae deletion strains, locus YKR001C, strain vps1, hits give low values): 0.917
- normalized growth (S. cerevisiae deletion strains, locus YLR039C, strain RIC1, hits give low values): 0.943
- normalized growth (S. cerevisiae deletion strains, locus YLR058C, strain SHM2, hits give low values): 0.995
- normalized growth (S. cerevisiae deletion strains, locus YLR102C, strain apc9, hits give low values): 0.918 (active)
- normalized growth (S. cerevisiae deletion strains, locus YLR262C, strain YPT6, hits give low values): 0.986
- normalized growth (S. cerevisiae deletion strains, locus YLR268W, strain sec22, hits give low values): 0.96
- normalized growth (S. cerevisiae deletion strains, locus YLR330W, strain CHS5, hits give low values): 0.947
- normalized growth (S. cerevisiae deletion strains, locus YLR342W, strain FKS1 (second series), hits give low values): 0.973
- normalized growth (S. cerevisiae deletion strains, locus YLR371W, strain rom2, hits give low values): 0.94
- normalized growth (S. cerevisiae deletion strains, locus YLR418C, strain cdc73, hits give low values): 0.946
- normalized growth (S. cerevisiae deletion strains, locus YML016C, strain PPZ1, hits give low values): 0.977
- normalized growth (S. cerevisiae deletion strains, locus YML032C, strain rad52, hits give low values): 0.959
- normalized growth (S. cerevisiae deletion strains, locus YML124C, strain tub3, hits give low values): 0.929 (active)
- normalized growth (S. cerevisiae deletion strains, locus YMR078C, strain ctf18, hits give low values): 0.916
- normalized growth (S. cerevisiae deletion strains, locus YMR223W, strain ubp8, hits give low values): 0.972
- normalized growth (S. cerevisiae deletion strains, locus YMR263W, strain SAP30, hits give low values): 0.989
- normalized growth (S. cerevisiae deletion strains, locus YMR307W, strain GAS1, hits give low values): 0.967
- normalized growth (S. cerevisiae deletion strains, locus YNL067W, strain RPL9B, hits give low values): 0.997
- normalized growth (S. cerevisiae deletion strains, locus YNL128W, strain TEP1, hits give low values): 1.01
- normalized growth (S. cerevisiae deletion strains, locus YNL233W, strain BNI4, hits give low values): 0.993
- normalized growth (S. cerevisiae deletion strains, locus YNL250W, strain rad50, hits give low values): 0.848 (active)
- normalized growth (S. cerevisiae deletion strains, locus YNL271C, strain bni1, hits give low values): 0.831 (active)
- normalized growth (S. cerevisiae deletion strains, locus YNL298W, strain CLA4, hits give low values): 0.842 (active)
- normalized growth (S. cerevisiae deletion strains, locus YNL307C, strain MCK1, hits give low values): 0.928
- normalized growth (S. cerevisiae deletion strains, locus YNR052C, strain pop2, hits give low values): 0.951
- normalized growth (S. cerevisiae deletion strains, locus YOL006C, strain TOP1, hits give low values): 0.977
- normalized growth (S. cerevisiae deletion strains, locus YOL012C, strain htz1): 1.59
- normalized growth (S. cerevisiae deletion strains, locus YOL147C, strain pex11, hits give low values): 0.937
- normalized growth (S. cerevisiae deletion strains, locus YOR061W, strain CKA2, hits give low values): 0.989
- normalized growth (S. cerevisiae deletion strains, locus YOR069W, strain VPS5, hits give low values): 0.974
- normalized growth (S. cerevisiae deletion strains, locus YOR136W, strain idh2, hits give low values): 0.979
- normalized growth (S. cerevisiae deletion strains, locus YOR144C, strain elg1, hits give low values): 0.928 (active)
- normalized growth (S. cerevisiae deletion strains, locus YOR184W, strain ser1, hits give low values): 0.962
- normalized growth (S. cerevisiae deletion strains, locus YOR316C, strain cot1, hits give low values): 0.93
- normalized growth [1]: 0.971
- normalized growth (S. cerevisiae deletion strains, locus YPR119W, strain clb2, hits give low values): 0.918 (active)
- normalized growth (S. cerevisiae deletion strains, locus YPR141C, strain kar3, hits give low values): 0.797 (active)
- normalized growth (S. cerevisiae deletion strains, locus YPR163C, strain tif3, hits give low values): 0.908 (active)
- normalized growth (S. cerevisiae deletion strains, locus YPR167C, strain met16, hits give low values): 0.936
- normalized growth (S. cerevisiae deletion strains, strain wtn01, hits give low values): 0.955
- normalized growth (S. cerevisiae strains, strain wild type, hits give low values): 0.988

Compound: CP(=O)(O)CCCN
- normalized growth (S. cerevisiae deletion strains, locus YAL040C, strain CLN3, hits give low values): 1
- normalized growth (S. cerevisiae deletion strains, locus YCL061C, strain MRC1 (second series), hits give low values): 1
- normalized growth (S. cerevisiae deletion strains, locus YDR150W, strain NUM1, hits give low values): 0.983
- normalized growth (S. cerevisiae deletion strains, locus YER002W, strain NOP16, hits give low values): 0.994
- normalized growth (S. cerevisiae deletion strains, locus YNL153C, strain GIM3, hits give low values): 0.99
- normalized growth (S. cerevisiae deletion strains, locus YNL175C, strain NOP13, hits give low values): 0.996
- normalized growth (S. cerevisiae deletion strains, locus YNL197C, strain WHI3, hits give low values): 1.02
- normalized growth (S. cerevisiae deletion strains, locus YNL224C, strain SQS1, hits give low values): 0.98
- normalized growth (S. cerevisiae deletion strains, locus YOR083W, strain WHI5 (second series), hits give low values): 1.01
- normalized growth [1]: 0.989
